# Results taken from the supplement of paper PMC6555819.
# Experiments:
# Assay in all cases: PBM binding z-score (relative to random genomic background probes); higher = stronger binding; sequences stand for … in GC…GCGATTGACAGCGTAGAATGAAGG
# [1] = tested on: FXR:RXRa (NR concentration 270 nM, RXRa partner concentration 90 nM)
# Procedure, shortened: (§1)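 Regression normalization was applied to scanned fluorescence from custom Agilent 4×180K protein-binding microarrays. Before scanning, arrays were incubated 1 h with ligand-free nuclear receptor dimers, and binding was detected with antibodies against each partner (one per run). Binding z-scores use the random background probes as reference.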
# [2] = tested on: LXRa:RXRa (NR concentration 270 nM, RXRa partner concentration 90 nM)
# Procedure, shortened: as §1
# [3] = tested on: LXRa homodimer (NR concentration 270 nM)
# Procedure, shortened: as §1
# [4] = tested on: LXRb:RXRa (NR concentration 270 nM, RXRa partner concentration 90 nM)
# Procedure, shortened: as §1
# [5] = tested on: LXRb homodimer (NR concentration 270 nM)
# Procedure, shortened: as §1
# [6] = tested on: PPARa:RXRa (NR concentration 270 nM, RXRa partner concentration 90 nM)
# Procedure, shortened: as §1
# [7] = tested on: PPARg:RXRa (NR concentration 180 nM, RXRa partner concentration 90 nM)
# Procedure, shortened: as §1
# [8] = tested on: PPARg:RXRa 270nM:90nM, anti-RXR (NR concentration 270 nM, RXRa partner concentration 90 nM)
# Procedure, shortened: as §1
# [9] = tested on: PPARg:RXRa 30nM:10nM, anti-RXR (NR concentration 30 nM, RXRa partner concentration 10 nM)
# Procedure, shortened: as §1
# [10] = tested on: PPARg:RXRa 90nM:30nM, anti-RXR (NR concentration 90 nM, RXRa partner concentration 30 nM)
# Procedure, shortened: as §1
Sequence,PBM binding z-score [1],PBM binding z-score [2],PBM binding z-score [3],PBM binding z-score [4],PBM binding z-score [5],PBM binding z-score [6],PBM binding z-score [7],PBM binding z-score [8],PBM binding z-score [9],PBM binding z-score [10]
TAGCCTAGGTCCTTCAGGGGCCAGTATAGAAAGC,-0.77,-0.784,-0.674,-0.628,-0.884,-0.292,-0.229,-0.451,-0.73,-0.359
CAAACTAGGTCACAGAGGTTAAAGTCCGTGCGTA,5.89,5.17,3.01,4.28,0.562,6.05,9.43,7.64,5.91,7.56
ATATGTAGTTTAGGGTCATTCAGAAAGTAGGGAA,5.21,4.46,1.76,4.87,2.03,5.14,3.26,3.61,1.72,2.87
ATATGTAGGTTAGTGTCATTCAGAAAGTAGGGAA,1,1.03,0.483,1.41,0.974,3.21,4.15,3.57,1.5,2.8
ACTAGCAGGCCAAGGGTGACTCAAGATTAGTCCG,-0.498,-0.205,-0.435,-0.119,-1,2.13,4.45,5.29,3.6,5.35
CAAACTAGGTCAAAGGTCAAAGTAGAGCCAACCA,8.58,7.15,5.51,7.55,2.88,7.99,13.8,11.5,13,13.8
ATATGTAGCTTAAGGGTCATTCAGGTTGGTTCGC,3.83,3.86,1.83,3.79,0.863,4.2,3.93,5.35,3.44,5.39
CGAACTAGGTCAGAACAGGACAGTTAAGGATGAT,1.32,0.929,-0.00999,0.73,-0.36,3.07,5.13,4.49,2.04,3.46
CCTACTGGGCCAAAGGTCTTTGATTCCAATGCTC,-0.409,-0.406,-0.413,0.232,-0.841,4.15,8.96,8.59,7.74,9.9
AATACAGGGTCACTAGGCCCGAGTAGGTACGAAT,6.16,4.62,0.516,3.53,0.618,5.37,6.32,5.26,2.34,4.04
ATATGTTGGTTAGGGTCATTCAGAAAGTAGGGAA,4.81,4,1.67,4.72,2.36,4.86,3.15,3.69,1.7,2.88
CAAGCTAGGTCAAAGGTCAAAGTCGAGCCAACCA,8.68,7.38,5.19,7.27,2.73,7.38,12.9,10.7,12,12
ATATGTAGGTTAGGGTCATTTAGAAAGTAGGGAA,4.85,3.93,1.62,4.59,1.67,5.67,7.69,6.54,4.42,6.23
CGAACTAGGTCACCGGGACAGTGAAGAGGTTGGA,4.89,2.78,-0.0882,1.89,-0.502,5.58,9.04,7.34,5.02,7.12
TAGCCTAGGTCATTCAGGGGTCAGTATAGAAAGC,5.8,5.2,3.94,5.72,2.32,5.18,4.13,4.56,1.78,3.3
CGAACTAGGTCAGAACAGGACATTGAAGGATGAT,1.42,1.55,0.178,0.649,-0.13,3.32,5.42,4.48,1.68,3.62
CGAACTAGGTCACCAGGACTGTGAAGAGGTTGGA,4.32,2.55,-0.155,1.59,-0.403,5.08,8.54,6.81,4.45,6.79
CTTAGTTGGTCAAGGTCACACACGCTATAGGTAC,4.69,4.17,2.15,4.03,1.14,4.51,4.28,4.71,2.33,3.77
CGAACTAGGTCACCAGGACATTGAAGAGGTTGGA,4.15,2.68,0.557,1.82,-0.284,5.35,8.44,7.05,4.88,6.35
ATACCAAGGTCATCGTGAGGTCGTTGATACTAAC,7.59,6.05,4.44,5.33,1.71,5.74,6.03,5.6,2.72,4.27
CCTCGGAGGACAGAAGGTCAGATCTGTCCGCTTT,1.34,1.57,0.283,1.25,-0.347,1.62,0.155,0.812,-0.772,0.0725
ATCGTAAGGTCGTGAGGTGAGTATACAGAAAGGC,3.26,2.69,-0.00472,2.14,0.775,3.87,1.99,2.39,0.777,1.55
ATATGTAGGTTAGGGTCATTCTGAAAGTAGGGAA,4.59,3.97,1.34,4.53,1.8,5.46,7.45,6.24,3.83,5.9
CCTTACGGGTCACGGGGTTATAGCACGACGAGCG,7.63,5.25,0.321,4.81,0.272,6.37,8.37,7.11,3.95,6.75
ATCGAAAGGTCGTCGAGGTGAGTATACACCGTTT,4.79,4.28,0.169,3.19,0.543,4.87,3.07,3.97,1.22,2.66

Sequence,PBM binding z-score [1],PBM binding z-score [2],PBM binding z-score [3],PBM binding z-score [4],PBM binding z-score [5],PBM binding z-score [6],PBM binding z-score [7],PBM binding z-score [8],PBM binding z-score [9],PBM binding z-score [10]
TTACCAAGGTGAAAGGTCGTTGAGGCACGCCTTG,3.79,3.61,0.199,2.74,-0.545,5.53,9.39,8.28,7.31,9.21
TGAATGACGTTAAAGATCAGGGAACGTGGCGTCG,-0.238,-0.18,-0.178,-0.538,0.178,-0.0143,0.989,1.26,0.931,1.28
CGAACTAGGCCACCAGGACAGTGAAGAGGTTGGA,-0.158,-0.638,-0.662,-0.868,-0.94,1.98,3.12,2.28,0.382,1.23
ATCCAAAGGTCGAGGTGAGTATAGAGAAAGGGAA,4.69,4.08,0.242,3.36,0.755,4.91,4.74,4.86,1.7,3.57
CCTAGCAGGCCAGGGTCACCCAAGCATTTCGCTT,2.7,1.95,-0.482,2.3,-1.1,3.82,1.34,2.02,-0.0989,1.43
ATATGTAGGTTAGGGTCCTTCAGAAAGTAGGGAA,0.884,0.754,0.168,1.21,0.702,3.14,4.35,3.79,1.56,2.95
CCTACTGGGCCATGAAAGGTCATTGATTCAGTGA,3.25,4.74,4.74,3.86,0.00492,4.16,2.9,4.17,1.44,3.24
TCTCGGAGGACACGAAAGGTGAGAGCTCGACATC,0.988,0.364,-0.458,-0.112,-0.994,1.22,0.346,1.01,2.1,1.25
TTACAAAGGTGAGCTGAGGTCGTTGATCCAACTC,2.66,3.19,-0.299,1.68,-0.674,2.86,1.57,2.39,0.713,1.38
ACTAGTTGGTAAGCTGAGGTCACACACAATTCGG,2.58,3.17,2.68,3.35,0.606,3.57,1.54,1.96,0.653,1.13
CGAACTAGGTCACCAGGCCAGTGAAGAGGTTGGA,4.08,2.41,-0.125,1.44,-0.76,5.2,8.64,7.15,4.02,6.44
ACTAGTAGGTCAGCTGAGGTCACACACAATTCGG,6.7,6.09,5.43,5.14,1.5,5.36,7.75,6.54,4.28,6.26
AGTCAAAGTTCAGGACGAGGTACCGTAAAGCACG,3.73,3.6,1.07,1.66,0.243,3.21,4.19,4.86,1.63,3.51
ATATGTCGGTTAGGGTCATTCAGAAAGTAGGGAA,4.73,3.97,1.11,4.09,2.21,4.78,3.57,3.71,1.57,3.07
ATATGTAAGTTAGGGTCATTCAGAAAGTAGGGAA,4.8,4.5,1.55,4.13,1.31,4.91,2.88,3.41,1.15,2.64
CGAACTAGGTCAAAGGACAGAGAAAGGCGACGTA,4.22,2.87,-0.0116,1.9,-0.178,5.58,10.3,8.77,8.15,9.91
CGAACTAGGTCAAAGTACAGTGAAAGGCGACGTA,4.69,3.09,0.303,2.45,0.12,5.46,9.58,7.61,7.01,8.33
CGAACTAGGTCAAAGGACAGTGGAAGGCGACGTA,3.72,2.62,-0.0912,1.47,-0.761,5.49,9.71,8.34,8.02,9.05
CGTCTAAGGTCAAAGGTCAGTGAAGAGATGACGG,8.79,7.27,4.41,6.95,2.67,7.45,11,8.6,8.75,10.3
CCTACTGGGCCAAAAAGGTAATTGATGCCGATAA,-0.234,-0.225,-0.561,-0.28,-0.84,0.543,0.593,1.19,-0.018,0.799
CTCGAAAGGTCAGTTGAGGTGAGTATACGGATAA,6.96,5.84,1.79,4.51,2.26,5.5,4.89,5.13,1.86,4.15
CGTCCAAGGTCACCAGGTCAGTGAAAGCGACGTG,7.52,5.47,1.42,4.08,0.282,6.01,7.61,6.88,3.48,5.87
CGAAATAGGTCAAAGGACAGTGAAAGGCGACGTA,6.11,4.45,0.474,3.47,0.71,5.96,9.28,8.26,7.99,8.72
CGAACTAGGTCAAAGGACAGTCAAAGGCGACGTA,4.15,2.73,-0.061,1.89,-0.231,5.68,10.2,8.68,8.42,9.11
